# Compound activity: PubChem BioAssay, Buhrlage Lab, Dana-Farber Cancer Institute and Novartis Institutes for BioMedical Research (Cambridge, Mass)
# USP17 inh: human USP17-like deubiquitinase inhibition; A8MUK1; purified USP17, Ub-rhodamine cleavage fluorescence, 3 h; inhibition, % at 50 µM; 47,000 compounds, 6.5% hits; AID 1645855
# USP28 inh: blocks human USP28 ubiquitin-rhodamine cleavage; Q96RU2; purified USP28, Ub-rhodamine cleavage fluorescence, 30 min; inhibition, % at 25 µM; 47,000 compounds, 3% hits; AID 1645857
# Target sequence (Q96RU2 whole entry, looked up): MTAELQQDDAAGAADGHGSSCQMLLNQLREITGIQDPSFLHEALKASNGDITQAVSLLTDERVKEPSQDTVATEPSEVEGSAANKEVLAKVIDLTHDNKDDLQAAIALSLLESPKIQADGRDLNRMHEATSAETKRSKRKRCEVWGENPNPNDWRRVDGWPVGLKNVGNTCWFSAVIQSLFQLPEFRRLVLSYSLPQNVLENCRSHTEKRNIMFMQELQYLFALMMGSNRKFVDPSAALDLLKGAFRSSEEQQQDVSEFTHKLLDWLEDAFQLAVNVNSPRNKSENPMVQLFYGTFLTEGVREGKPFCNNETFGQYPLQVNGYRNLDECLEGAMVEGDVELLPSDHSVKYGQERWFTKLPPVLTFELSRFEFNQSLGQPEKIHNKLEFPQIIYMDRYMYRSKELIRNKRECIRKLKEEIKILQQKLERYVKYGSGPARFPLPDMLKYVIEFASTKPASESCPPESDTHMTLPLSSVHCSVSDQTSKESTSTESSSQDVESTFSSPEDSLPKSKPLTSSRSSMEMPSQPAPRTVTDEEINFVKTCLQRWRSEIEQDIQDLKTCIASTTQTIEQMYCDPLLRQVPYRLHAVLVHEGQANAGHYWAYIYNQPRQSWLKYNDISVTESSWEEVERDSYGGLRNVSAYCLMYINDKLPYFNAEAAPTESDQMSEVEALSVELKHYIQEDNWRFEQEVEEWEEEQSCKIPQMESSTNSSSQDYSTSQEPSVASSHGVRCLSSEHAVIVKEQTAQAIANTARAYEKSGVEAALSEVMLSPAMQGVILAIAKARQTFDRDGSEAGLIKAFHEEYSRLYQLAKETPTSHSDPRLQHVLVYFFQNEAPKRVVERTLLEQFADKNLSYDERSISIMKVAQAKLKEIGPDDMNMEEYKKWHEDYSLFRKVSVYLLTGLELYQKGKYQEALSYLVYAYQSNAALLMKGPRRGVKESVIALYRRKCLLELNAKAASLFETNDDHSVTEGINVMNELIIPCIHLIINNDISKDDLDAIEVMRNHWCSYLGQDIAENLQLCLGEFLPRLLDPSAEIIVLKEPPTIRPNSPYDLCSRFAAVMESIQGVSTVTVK
# USP30 inh: inhibitors of human USP30 deubiquitinase; Q70CQ3; purified USP30, Ub-rhodamine cleavage fluorescence; inhibition, % at 25 µM; 47,000 compounds, 5.3% hits
# Numbers stand for hits; i = inactive; nt = no result given. A selection: hits, their analogues and other compounds. The true share with any hit is near 11%. Cut-off read from the data, not from the text of the source: active = inhibition above about 30%; inactive = the rest.
SMILES,USP17 inh,USP28 inh,USP30 inh
COc1ccc(N(Cc2cc3cc(OC)ccc3[nH]c2=O)S(=O)(=O)c2ccccc2)cc1,i,i,i
Cc1cccc(NC(=O)c2ccc(N3C(=O)C(C)CS3(=O)=O)cc2)c1C (stereo unspecified),34,nt,nt
Cc1ccc(C2/C(=C(\O)c3ccc(F)cc3)C(=O)C(=O)N2c2nc3ccc(F)cc3s2)cc1 (stereo unspecified),nt,i,i
O=C(Cn1c(=O)n(CC2CCC(C(=O)NC3CCCC3)CC2)c(=O)c2ccccc21)NCc1ccco1 (stereo unspecified),54,50,39
O=C(Nc1cc(F)c2nc(N3CCOCC3)ccc2c1)C1CC1,76,i,i
COc1ccccc1CNC(=O)C1CCCN(c2nnc3ccccn23)C1 (stereo unspecified),i,i,i
O=C(c1cnccn1)N1CCCn2nc(-c3ccc(Cl)cc3)cc2C1,i,i,i
Cc1cccc(CNS(=O)(=O)c2ccc(-c3cc(C(F)(F)F)on3)s2)c1,43,i,i
CCOC(=O)C1CCN(C(=O)Cn2c(=O)cc(C)c3c(-c4ccccc4)nn(-c4ccccc4)c32)CC1,i,i,34
O=C(Cc1ccc(F)cc1)N1CCC(Cc2nc(-c3cnccn3)no2)CC1,i,i,i
CCc1cccc(NS(=O)(=O)c2ccc3c(c2)NC(=O)CCS3)c1,i,i,i
COc1ccc(C(=O)Nc2cc(-c3ccccn3)no2)c(OC)c1,33,i,i
CN(C)c1ccc(NC(=O)CSc2nnc(-c3ccc(S(=O)(=O)N4CCOCC4)cc3)n2C)cc1,i,i,45
c1ccc(-n2cc(-c3noc(-c4cccnc4)n3)nn2)cc1,i,i,i
COc1cccc(NC(=O)Nc2ccc(NC(C)=O)cc2)c1,i,51,i
COc1cccc(NC(=O)NC2CCN(c3ccccc3)C2=O)c1 (stereo unspecified),i,i,i
O=C(COC(=O)c1cccnc1Nc1cccc(C(F)(F)F)c1)Nc1ccc2c(c1)OCCO2,i,i,i
O=C(Nc1ccc(F)cc1)Nc1ccc(NC(=O)c2ccccc2O)cc1,34,i,i
Cc1cc(C)nc(NC(=O)c2c(C)nc3sccn23)c1,31,nt,nt
CC(NC(=O)c1ccccc1)c1nc2ccccc2n1CC(=O)Nc1ccc(C#N)cc1 (stereo unspecified),i,i,i
Cc1ccc(-c2c(C)noc2C)cc1S(=O)(=O)N1CCc2ccccc2C1,i,i,i
Cc1cc(=O)n(CC(=O)Nc2ccc3c(c2)OCCO3)c2c1c(C)nn2-c1ccccc1,i,i,i
COc1ccc(NC(=O)Cn2c(=O)n(CCC(=O)NC3CCCC3)c(=O)c3ccccc32)cc1Cl,i,i,i
CCCCN1CC(C(=O)Nc2ccc(C(=O)Nc3ccc(Br)c(C)c3)cc2)CC1=O (stereo unspecified),39.0,i,i
CCn1c(SCC(=O)N2CCc3ccccc3C2)nnc1-c1ccc2c(c1)OCCO2,i,i,i
SMILES,USP17 inh,USP28 inh,USP30 inh
Cc1cc(C)cc(-n2ccn3c(CCC(=O)NCCC4=CCCCC4)nnc3c2=O)c1,i,i,i
Cc1ccc2[nH]c(=O)c(CN(Cc3ccco3)S(=O)(=O)c3ccccc3)cc2c1,nt,i,i
O=C(Nc1ccccc1)C1CCN(C(=O)c2cc(-c3ccncc3)n[nH]2)CC1,i,i,i
O=C(NCc1ccc2c(c1)OCO2)c1cc([N+](=O)[O-])ccc1N1CCCCC1,i,i,33
O=C1C=C[C@]23Oc4ccc(O)c5c4[C@](Oc4cccc1c42)(O3)C1OC1[C@@H]5O (stereo partly specified),45,i,i
Cc1cc(C)c(NC(=O)/C=C/c2ccc3ccccc3n2)c(C)c1,34.0,i,i
CNc1nc(C2CCN(C(=O)c3cccc(N4CCCC4=O)c3)C2)nc2c1CN(C)CC2 (stereo unspecified),i,i,i
CCc1ccc2c(CC(=O)N3CCC(C(N)=O)CC3)coc2c1,i,i,i
CCn1c(=O)n(CC(=O)c2ccc(Cl)cc2)c2c(C(N)=O)nc(-c3ccco3)nc21,36.0,i,i
O=C(CSc1nnc(CNC(=O)c2ccccc2F)o1)Nc1ccc(OC(F)(F)F)cc1,63,i,32
Cc1ccc(C(=O)NC(C)c2nc3ccccc3n2CC(=O)N2CCc3ccccc32)cc1 (stereo unspecified),76,i,63
CCOC(=O)c1ccc(NC(=O)Cn2c(=O)n(-c3ccc(CC(=O)NCc4ccco4)cc3)c(=O)c3ccccc32)cc1,i,i,i
COc1ccc(OC)c2c(C)cc(N3CC(C)CC(C)C3)nc12 (stereo unspecified),96,54,43
COc1ccc2c(c1)C/C(=C/c1ccc(OC)cc1OC)CC2=O,i,i,i
CC(C)c1ccccc1NC(=O)c1c2c(nc3ccccc13)CCN(Cc1ccccc1)C2,i,i,i
Cc1cc(Oc2ccc(F)cc2F)nc2ccccc12,i,31,i
CC(=O)c1cccc(NC(=O)c2cnc(N3CCCCC3)nc2C)c1,i,i,i
CC(=O)Nc1ccc(OCC(O)CN2CCC(Cc3ccccc3)CC2)cc1 (stereo unspecified),i,i,i
Cc1sc2c(c1C)-c1nc(SCC(=O)c3ccc(Cl)cc3)ncc1S(=O)(=O)N2C,i,i,i
O=C(O)COc1cc(O)c2c(=O)c(-c3ccc4c(c3)OCCO4)coc2c1,i,i,i
COc1ccc(C(=O)Nc2ccc(S(=O)(=O)N3CCCCC3)cc2)cc1,i,66,i
CCc1nnc2c(NC(=O)Cc3ccc(OC)c(Cl)c3)cccn12,i,47,i
COc1ccccc1NC(=O)N1CCc2nc3ccccc3n2CC1,i,i,i
CCc1ccc(CNCC2COCc3c(C)nnn3C2)o1 (stereo unspecified),nt,i,i
COc1ccc2occ(-c3ccc4c(c3)OCCO4)c(=O)c2c1,i,i,33
SMILES,USP17 inh,USP28 inh,USP30 inh
O=C(OCc1cn(-c2ccccc2)nc1-c1cccs1)c1cc(S(=O)(=O)N2CCOCC2)ccc1Cl,i,i,i
Cc1cc(NC(=O)/C=C/c2ccccc2)c2ccccc2n1,i,i,i
O=C(Nc1ccc(Br)cc1F)c1ccc(S(=O)(=O)N2CCCC2)cc1,i,i,i
CCOC(=O)C1CCCN(CC(=O)NC(c2ccccc2)c2ccccc2)C1 (stereo unspecified),i,i,i
COc1ccc(NC(=O)Cc2ccccc2)cc1S(=O)(=O)Nc1ccccc1Cl,i,i,i
Cc1cccc(-n2ccc(=O)c(-c3nc(-c4ccc(Cl)c(F)c4)no3)n2)c1,i,i,39
Cc1ccc(-n2nnc(C(=O)Nc3ccc(F)cc3)c2C)cc1C,i,i,i
O=C(Nc1ccccc1)Nc1ccc2ncccc2c1,i,i,i
O=C1COc2ccc(Br)cc2CN1Cc1ccccc1F,i,40,i
O=C(Nc1ccc(F)cc1)C1CCN(C(=O)c2cc(-c3cccnc3)n[nH]2)CC1,i,i,i
Cc1nc(Nc2ccc(NC(=O)C(C)C)cc2)cc(N2CCCCC2)n1,i,i,i
Cc1ccnc(SCc2cc(=O)[nH]c(N3CCN(c4ccccc4)CC3)n2)n1,nt,i,i
O=C(c1cccnc1)N1CCCC(c2cncc(-c3cccc(C(F)(F)F)c3)n2)C1 (stereo unspecified),i,i,i
